The list is not random: actives were taken first. Their share in the collection is about 3.9%.
HepG2 viability = counter-screen for TGF-b inhibitors: cytotoxicity in HepG2 cells. HepG2 CAGA-GFP viability, ATP luminescence, 18 h. Potency, µM (highest dose often 46.1 µM), for the others: top-dose activity change, negative = cytotoxicity, usual class: cytotoxic. 410,000 tested, 0.76% active. AID 588856
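HepG2 CAGA-GFP cells (1000/well, DMEM with 1% FBS) received compound, then TGF-beta at 500 pg/mL final, and were incubated 18 hours at 37 degrees C. Viability was read by CellTiter-Glo luminescence. Media-only wells were set as complete cell-killing and DMSO as no toxicity.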
ATXN viability = cell viability loss in ATXN counter-screen; 400,000 tested, 0.49% active; S2 cells (HEK-293 line with an ATXN2-luciferase reporter) viability, CellTiter-Fluor protease fluorescence, 24 h; Potency, µM (top dose mostly 56.7 µM), hits mostly cytotoxic; AID 651635; note: nearly all actives have a fitted effect of over 40% in size
ATXN2 expr inh = ATXN2 expression inhibition | HEK-293 ATXN2-luciferase reporter, luminescence, 24 h | Potency, µM (highest dose often 57 µM), for inactives: at the highest dose activity change, negative = inhibition, usual class: inhibitors | 360,000 tested, 0.72% active | AID 1745845; note: % is set by controls: 0 for no effect and ±100 for the full control effect; nearly all actives have a fitted effect of over 55% in size
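ATXN2-luciferase reporter cells (luciferase flanked by upstream and downstream ATXN2 gene portions) were treated 24 h at 37 °C with compounds at up to 57 uM. SteadyGlo luminescence gave expression; GF-AFC fluorescence gave viability.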
TGFb SMAD3 inh = blocks TGF-b signaling | HepG2 CAGA-GFP TGF-b/SMAD3 reporter, GFP fluorescence, 18 h; TGF-beta stimulated, 500 pg/mL final | Potency, µM (top dose mostly 46.1 µM), without a hit: top-dose activity, negative = inhibition, actives largely listed as inhibitors | 410,000 tested, 1.2% active; note: % is set by controls: 0 for no effect and ±100 for the full control effect; nearly all actives have a fitted effect of over 65% in size
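Per well, imaged GFP fluorescence of HEPG2 CAGA-GFP cells gives the signal; cells get compound, then TGF-beta (500 pg/mL final), 18 h at 37 degrees C; %Activity versus -TGF-beta and +DMSO controls.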
HT1080 IDH1KD tx = toxicity to HT-1080 IDH1 knockdown cells (counter line); HT-1080 IDH1 knockdown viability, ATP luminescence, 48 h; 360,000 tested, 2% active; Potency, µM (highest dose often 46.1 µM), inactives show top-dose activity, negative = toxicity, actives largely listed as cytotoxic;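 note: 0% = DMSO wells and -100% = cell-free medium wells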
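Assay cells: HT-1080 with IDH1 knockdown, 750 per well, RPMI/5% FBS. Exposure: 48 h at 37 °C following 2 h pre-incubation. Read: CellTiter-Glo luminescence; fitted concentration-response, curve class assigned.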
HT1080-NT tox = kills 2HG-producing HT-1080-NT fibrosarcoma cells; HT-1080-NT fibrosarcoma viability, CellTiter-Glo ATP luminescence, 48 h; Potency, µM (doses to about 46.1 µM), without a hit: at the highest dose activity, negative = less viability, hits mostly cytotoxic; 360,000 tested, 1.6% active; AID 686970;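 note: NT is the 2HG producing partner of a matched IDH1 knockdown line; 0% = DMSO-treated cells and -100% = media-only wells without cells; nearly all actives have a fitted effect of over 55% in size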
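Luminescent CellTiter-Glo readout after 48 hours of compound exposure at 37 degrees C defined viability of HT-1080-NT cells. Activity was normalized to DMSO wells and cell-free media wells; concentration-response curves were fitted and assigned curve classes.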
* marks the source's active call; other numbers are inactive results; i = inactive; ? = inconclusive; / = not tested or not shown; ! = not confirmed by another sample; [ ] = another dose, or the depositor's remark. Calls come from the whole dose curve; as a rule, active = well fitted curve in the direction sought with a large enough effect; inconclusive = small, poorly fitted or top-dose-only effect, or another doubt; inactive = no such curve, though single readings can be large; an effect the other way counts as inactive or inconclusive. Potency is the fitted concentration of half-maximal effect.

SMILES	HepG2 viability	ATXN viability	ATXN2 expr inh	TGFb SMAD3 inh	HT1080 IDH1KD tx	HT1080-NT tox
CC1(C)CCC2=C(O1)c1ccccc1C(=O)C2=O	4µM*	/	27µM*	3.2µM*	/	/
Cc1ccc(OCC(=O)NCCc2nc3ccccc3[nH]2)c(C)c1	-21%	i	-2%	-1%	-10%	7%
S=C(NCCN(C1CCCCC1)C1CCCC1)Nc1cccc(Cl)c1	-81%	?	?	?	16µM*	16µM*
Cc1nc(SCc2nc3ccc(Cl)cc3[nH]2)c2oc3ccccc3c2n1	-15%	?	?	7.9µM*	/	/
COc1ccc(-c2nnc(SCc3cccc(Cl)c3)o2)cc1	-26%	i	13%	-13%	/	/
COc1ccc(C(=O)c2sc(Nc3ccccc3)c(C(=O)Nc3ccc(OC)c(OC)c3)c2N)cc1	-27%	i	-11%	-24%	-28%	-10%
COc1ncc(-c2c(-c3ccccc3OC)sc3ccccc23)cn1	/	i	0%	/	16µM*	?
CC(=O)Oc1ccc(-c2csnn2)cc1	5%	i	1%	16%	6%	9%
N#CNC(=Nc1cccc(F)c1)SCc1ccccc1F	11µM*	?	/	?	-9%	-7%
O=C(/C=C1\C(=O)Nc2ccccc21)/C=C1\C(=O)Nc2ccccc21	-35%	?	-14%	?	?	?
S=C(N/N=C/c1ccccc1Cl)Nc1ccccc1	-6%	i	3%	?	4µM*	14µM*
CN(C)CCCNC(=O)C[C@H]1C[C@H](C(=O)N2CCOCC2)[C@@]2(CCC3CCCC3)c3[nH]c4cc(-c5ccco5)ccc4c3CCN2C1=O	-104%	/	25µM*	?	?	?
Cc1cccc(NC2=NC(C)(C)N=C(N)N2)c1	-45%	i	-10%[11.3 µM]	-20%	0.16µM*	0.33µM*
c1ccc(-c2nc(-c3ccccn3)nc(-c3ccccn3)n2)nc1	-44%	?	?	-27%	?	?
O=C(Nc1ccc(N2CCOCC2)cc1)Nc1ccc2nc(-c3ccco3)c(-c3ccco3)nc2c1	-44%	i	-36%	-1%	5µM*	2.8µM*
CCOc1cc(/C=C2\CN(CC)C/C(=C\c3ccc(O)c(OCC)c3)C2=O)ccc1O	8.9µM*	?	?	5.6µM*	2.9µM*	2.6µM*
COCCNC(=O)C1(C)Cc2c(-c3cccc(C(F)(F)F)c3)ccnc2O1 (stereo not given)	-26%	i	0%	-14%	21µM*	?
O=C1NC[C@H](c2ccccc2)OC(=O)[C@@H](Cc2ccc(F)cc2)C/C=C\C[C@H]1CC(=O)N(CCO)Cc1ccccc1	-116%	?	-20%	?	?	?
COc1cc(OC)c(N(C)S(=O)(=O)c2cccc(C(=O)NC3=NCCS3)c2)cc1Cl	2%	i	?	-1%	16µM*	?
c1ccc(-c2sc3ccccc3c2-c2ccc(OCCN3CCCC3)cc2)cc1	11µM*	?	25µM*	?	-11%	?
CCOC(=O)Cc1ccc(NC(=O)N(C(C)C)C2CCN(C(C)=O)CC2)cc1	13%	/	/	-19%	/	/
Cc1ccccc1-c1nc(CN2CCC(C(=O)NCCCN3CCOCC3)CC2)c(C)o1	-3%	i	-10%	10%	-19%	10µM*
O=C(c1cccnc1)C1CCCN(Cc2ccc3c(c2)CN(C(=O)c2cccs2)CCO3)C1 (stereo not given)	/	i	/	/	/	/
CCCn1c2ccccc2c2cnn(CC(=O)NCCCN(Cc3ccccc3)C(C)C)c(=O)c21	-43%	?	-23%	?	/	/
COc1ccc(OCCn2cc(C=O)c3ccccc32)cc1	-50%	i	-25%	7.9µM*	-7%	-12%
SMILES	HepG2 viability	ATXN viability	ATXN2 expr inh	TGFb SMAD3 inh	HT1080 IDH1KD tx	HT1080-NT tox
COc1cc(C#Cc2c(-c3cncn3C)n(C)c3ccc(-c4cnc(OC)nc4)cc23)cc(OC)c1	-36%	i	20µM*	?	?	?
C#CCN(C[C@@H]1[C@@H](OC(=O)NC2CCCC2)[C@@H](OC(=O)NC2CCCC2)Cn2c(=O)ccc(=O)n21)S(=O)(=O)c1ccc(C)cc1	-84%	11µM*	?	?	8.2µM*	7.3µM*
COc1ccc(-n2cccc2/C=C/[N+](=O)[O-])cc1	-60%	/	?	18µM*	?	-1%
COc1cc(CNCCN2CCOCC2)ccc1OCc1ccc(Cl)cc1Cl	-101%	/	?	20µM*	21µM*	26µM*
COc1cc(/C=N/NC(=O)c2cc(-c3ccco3)nc3ccccc23)cc(OC)c1O	-19%	i	11%	-10%	-15%	-24%
COc1ccc(CC(N)c2csc(NC(=O)c3ccc(F)cc3)n2)cc1 (stereo not given)	-29%	i	-14%	?	?	21µM*
N#CC1C(=N)Cc2ccccc2-c2ccccc21 (stereo not given)	-30%	?	-23%	0%	16µM*	12µM*
CCN(CC)CCCNC(=O)c1oc2ccc(S(=O)(=O)N3CC(C)CC(C)C3)cc2c1C (stereo not given)	-65%	i	-15%	0%	26µM*	?
Cc1ccc(-c2nc3sc(CCNC(=O)c4ccco4)c(C)n3n2)cc1	-26%	?	-2%	?	/	/
COc1ccc(Cl)cc1NC(=O)CSc1nc(-c2ccccc2)c2ccccc2n1	-9%	/	/	-20%	/	/
O=C(CN1CCOCC1)Nc1ncc(Cc2ccccc2Cl)s1	1%	?	6%	2%	15%	3%
Cc1ccc(S(=O)(=O)c2cn(C)c3cc(N4CCCCCC4)c(F)cc3c2=O)cc1	-5%	/	/	3%	/	/

High-throughput results from PubChem.
